According to the supplement of paper PMC12340641:
Whole data set: some 1,000 compounds, median “relative growth in counter assay (no AraC = 100%, AraC + DMSO = 0%)” near -1.1, cut for the highest 2% near 20. The sample holds the highest values, similar compounds and a random draw of the others, so the mix is not that of the screen.

Each compound was assayed on HEK293FT dCK*-only (assay: relative growth in counter assay (no AraC = 100%, AraC + DMSO = 0%); higher = more growth rescue independent of IKZF1). Conditions: compound concentration: 5 uM; AraC concentration: 0.3 uM; overnight pretreatment + 4 days AraC.
Procedure: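 Growth recovery screen of the molecular-glue-like (Specs) library. HEK293FT cells expressing a dCK*-IKZF1 fusion (primary) or dCK* alone (counter) were pretreated overnight with compound at 5 uM, then given 0.3 uM AraC for 4 days. Hoechst nuclei were counted by imaging. Primary: normalised to pomalidomide (100%) and DMSO (0%), mean of 2 replicates. Counter: normalised to no-AraC (100%) and AraC+DMSO (0%), single replicate.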
For `CC(C)(C)CC(=O)Nc1ccc(S(=O)(=O)Nc2ncccn2)cc1`, the “relative growth in counter assay” value was -0.2%.
`CNC(=O)C(c1cccc(Nc2ncc(C)s2)n1)C1CCN(C(=O)[C@H](CC(C)C)NC(=O)OC(C)(C)C)CC1` (stereo not given in full) was tested, and the “relative growth in counter assay” value was 8.97%.
With `NC(=O)CN1CCCCC1c1csc(Nc2ccccn2)n1` (stereo not given) the “relative growth in counter assay” value was 8.38%.
`O=C(C1CNCCO1)N1CCC(c2cccc(Nc3ncc(-c4ccccc4)s3)n2)CC1` (stereo not given) was tested, and the “relative growth in counter assay” value was 1.14%.
For `Cc1ccc(OCC(=O)Nc2ccc(S(=O)(=O)Nc3ncccn3)cc2)cc1C`, the “relative growth in counter assay” value was 2.12%.
`Cn1c(SCC(=O)Nc2ccccn2)nc2ccccc21` was tested, and the “relative growth in counter assay” value was 0.85%.
With `O=C(/C=C/c1ccccc1)N1CCCC1c1csc(Nc2ccccn2)n1` (stereo not given) the “relative growth in counter assay” value was -3.28%.
`COc1cccc(OC)c1C(=O)N1CCOC(c2cccc(Nc3nc(C)cs3)n2)C1` (stereo not given) was tested, and the “relative growth in counter assay” value was 10.3%.
With `CCCc1cnc(Nc2cccc(C3CN(C(=O)C4CCCCC4)CCO3)n2)s1` (stereo not given) the “relative growth in counter assay” value was -12.3%.
In the case of `Cc1cc(C)c2[nH]c3nc(SCC(=O)Nc4cccc(Cl)c4C)nnc3c2c1`, the “relative growth in counter assay” value was -20.1%.
In the case of `O=C(C1CCCCC1)N1CCOC(c2cccc(Nc3ncc(Cc4cccc(Cl)c4)s3)n2)C1` (stereo not given), the “relative growth in counter assay” value was 13.1%.
For `O=C1CCCC/C1=C/Nc1ccc(S(=O)(=O)Nc2cnc3ccccc3n2)cc1`, the “relative growth in counter assay” value was -1.17%.
For `Cc1ccccc1N1C(=O)c2ccc(Oc3ccc(N)cc3)cc2C1=O`, the “relative growth in counter assay” value was 12.7%.
`O=C(Nc1ccc(S(=O)(=O)Nc2ccccn2)cc1)c1cc2ccccc2o1` was tested, and the “relative growth in counter assay” value was -2.82%.
For `Cn1nccc1/C=C/C(=O)N1CCCC(c2cc3ccccc3c(Nc3nccs3)n2)C1` (stereo not given), the “relative growth in counter assay” value was -13.3%.
With `Cc1cc(C)nc(NS(=O)(=O)c2ccc(NC(=O)CSc3nccn3C)cc2)n1` the “relative growth in counter assay” value was 2.1%.
With `COCC(=O)N1CCC(c2cccc(Nc3nc(C)cs3)n2)CC1` the “relative growth in counter assay” value was 14%.
In the case of `CCCc1cnc(Nc2cccc(C3CCN(C(=O)C4CCCCN4CCCO)CC3)n2)s1` (stereo not given), the “relative growth in counter assay” value was -21.2%.
With `CCOCC(=O)Nc1ccc(S(=O)(=O)Nc2ncccn2)cc1` the “relative growth in counter assay” value was -2.18%.
In the case of `CS(=O)(=O)Nc1ccc(S(=O)(=O)Nc2ncccn2)cc1`, the “relative growth in counter assay” value was 3.46%.
For `CN(C)CC(=O)N1CCCC1c1cccc(Nc2nccs2)n1` (stereo not given), the “relative growth in counter assay” value was -0.55%.
In the case of `Cc1nc(Nc2cccc(C3CCN(C(=O)c4n[nH]c5c4CCCC5)CC3)n2)sc1C`, the “relative growth in counter assay” value was 14%.
With `COc1cc(NS(=O)(=O)c2ccc(NC(=O)/C=C/C(=O)O)cc2)nc(OC)n1` the “relative growth in counter assay” value was 2.31%.
In the case of `CCCC(C)C(=O)Nc1ccc(S(=O)(=O)Nc2nccc(C)n2)cc1` (stereo not given), the “relative growth in counter assay” value was -3.64%.
In the case of `CC(C)(N)C(=O)N1CCC(c2cccc(Nc3ncc(CC(F)(F)F)s3)n2)CC1`, the “relative growth in counter assay” value was -21.1%.
